Laboratory results taken from the supplement of paper PMC13380429.

Test system: Vero E6 infected with SARS-CoV-2
Experiment: inhibition of SARS-CoV-2 cytopathic effect; higher = more antiviral protection, active = above 15
Conditions: 48 h

Measured: inhibition of SARS-CoV-2 cytopathic effect

CC(C)(C)C1CCc2c(sc(NC(=O)c3ccco3)c2C(=O)O)C1 (stereo not given)
inactive: 1 nM 0.37% | 8.33 nM 3.15% | 100 nM 1.01% | 833.33 nM 0.8% | 10000 nM -2.29%

CN[C@H](C(=O)N[C@H](C(=O)N(C)[C@H](/C=C(\C)C(=O)O)C(C)C)C(C)(C)C)C(C)(C)c1ccccc1 [taltobulin]
inactive: 1 nM -0.53% | 8.33 nM -1.55% | 100 nM -0.97% | 833.33 nM -1.63% | 10000 nM -1.03%

Oc1c(Br)cc(Br)c2cccnc12 [broxyquinoline]
inactive: 1 nM -1.46% | 8.33 nM 2.01% | 100 nM -2.42% | 833.33 nM -2.35% | 10000 nM -5.91%

Cc1c(O)c(=O)n(-c2ccccc2)n1C [4-hydroxy-phenazone]
inactive: 1 nM -1.11% | 8.33 nM 0.39% | 100 nM 4.58% | 833.33 nM -1.8% | 10000 nM -2.04%

CC(C)(O)C(Cl)(Cl)Cl [chlorobutanol]
inactive: 1 nM 0.34% | 8.33 nM 1.76% | 100 nM 0.44% | 833.33 nM 1.86% | 10000 nM -2.07%

CN1CCCC(CN2c3ccccc3Sc3ccccc32)C1 (stereo not given) [mepazine]
inactive: 1 nM -2.3% | 8.33 nM 3.28% | 100 nM 3.56% | 833.33 nM -2.75% | 10000 nM 5.75%

COc1ccc(C(C)(C)C)cc1CN[C@H]1C2CCN(CC2)[C@H]1C(c1ccccc1)c1ccccc1 [maropitant]
inactive: 1 nM 2.55% | 8.33 nM 0.73% | 100 nM -1.99% | 833.33 nM -1.66% | 10000 nM 12.5%

C[C@@H]([C@@H](O)c1ccc(O)cc1)N1CCC(O)(c2ccccc2)CC1 [traxoprodil]
inactive: 1 nM 4.34% | 8.33 nM -0.79% | 100 nM -2.83% | 833.33 nM 1.39% | 10000 nM -1.06%

COc1nc(C)nc(Cl)c1NC1=NCCN1 [moxonidine]
inactive: 1 nM -0.54% | 8.33 nM 1.98% | 100 nM -1.9% | 833.33 nM -2.44% | 10000 nM -1.74%
